Test results published in PubChem BioAssay (NCI).
“And” between values parts separate entries of the source, which are not always exact repeats. Equal values may be shown once. Compounds without any hit were thinned out: in the full panel of roughly 83,000, 20% have a hit.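 Compound tested at a single concentration for 48 hours in 96-well plates; a percent growth value below 10 was scored as active.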 Values without a mark were called inactive. The source made the active and inactive calls.

The compounds below were run on UACC-62 melanoma (assay: NCI-60 one-dose screen, 48 h (100 = growth as untreated, 0 = no growth, -100 = all killed)). Details: 10 µM unless noted.

For `C=CC(COC(=O)C(C)(C)OC(C)=O)c1ccc(OC(=O)C(C)C)c(OC)c1` (stereo not given), which growth is on record?
The growth was -92.2% [100 µM] (active) and -93.9% [100 µM] (active).

`O=C(O)CCCC(=O)Nn1c(Cc2ccc(Cl)cc2)n[nH]c1=O` was tested. Which growth did it give?
Its growth is 70.6% [100 µM] and 92.1% [100 µM].

Which growth does the source give for `C/C(O)=C/c1nc2sc(C)c(C)c2c(=O)s1` here?
The growth was 19.1% [100 µM] and 37.1% [100 µM].

Which growth does the source give for `COC(=O)/C(=N\NC(=S)NN)C(C(=O)OC)C(=O)C(=O)Nc1cccc(C(F)(F)F)c1` (stereo not given) here?
The growth was 98.2% [100 µM] and 59.6% [100 µM].

How did the growth turn out when `CC1OC23CCCCC2C(C#N)(C#N)C1(C#N)C(=N)O3` (stereo not given) was run?
The growth was -14.6% [100 µM] (active).

Which growth does the source give for `Cc1ccc(NC2=N/C(=C/c3ccccc3)C(Cl)=N2)cc1` here?
The growth was 27.6% [100 µM] and 12% [100 µM].

Which growth does the source give for `C=C1C(=O)O[C@@H]2C[C@@]3(C)CC(=O)C=C(C)[C@@H]3C[C@H]12` here?
The growth was -95.6% [100 µM] (active) and -86.6% [100 µM] (active).

With `COC(=O)C(/C(=N/NC(N)=O)C(=O)Nc1ccc(C)cc1)c1nc2ccc([N+](=O)[O-])cc2[nH]c1=O` (stereo not given) as the compound, how does the growth read?
Its growth is 61.4% [100 µM] and 23.2% [100 µM].

How did the growth turn out when `C=C1C(=O)OC2/C=C(\CO)CC/C=C(\CO)CC(OC(=O)C(C)C)C12` (stereo not given) was run?
The growth was -89.5% [100 µM] (active) and -98.8% [100 µM] (active).

For `CC(=O)C1=C(C)N2C(=NC3=C(CCc4ccccc43)C2c2ccc(Cl)cc2)S1` (stereo not given), which growth is on record?
The growth was 48.8% [100 µM] and 14.3% [100 µM].
